Screening results from PubChem.
This is a sample that favours compounds with a hit; in the whole collection about 3.6% have one here.
Nrf2 inh = Nrf2 qHTS screen for inhibitors; A549 ARE-Fluc reporter, luciferase luminescence, 18-24 h; Potency, µM (doses to about 46 µM), inactives show at the top dose activity change, negative = inhibition, usual class: inhibitors; actives 2.1% (n = 360,000); AID 504444, 2011; also: % is scaled to controls: 0 for no effect and ±100 for the full control effect; nearly all actives have a fitted effect of over 60% in size
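A549 ARE_Fluc cells, 5000/well, 5% FBS OPTI-MEM; compounds in dose-response, 18-24 h at 37 °C/5% CO2; CellTiter-Fluor viability read (Ex 405/Em 525), then BugLite luciferase luminescence = Nrf2 activity.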
Nrf2 activator = qHTS of Nrf2 Activators | AREc32 ARE-luciferase reporter (MCF7-derived line), luminescence, 24 h | Potency, µM (titrated, usually from 46.1 µM), without a hit: at the top dose activation, hits mostly activators | actives 0.31% (n = 410,000); also: % of control where 0% means no effect; nearly all actives have a fitted effect of over 65% in size
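ARE activation measured as luciferase luminescence (Steady-Glo, 30 min RT) in AREc32_Fluc cells after 24 hr compound exposure at 37 deg C, 5% CO2; cells seeded overnight at 1000/well in OPTI-MEM, 5% FBS.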
TGFb inhibitor = qHTS for Inhibitors of TGF-b | AID 588855, 2011 | HepG2 CAGA-GFP TGF-b/SMAD3 reporter, GFP fluorescence, 18 h; TGF-beta stimulated, 500 pg/mL final | Potency, µM (highest dose often 46.1 µM), for the others: at the highest dose activity, negative = inhibition, actives largely listed as inhibitors | actives 1.2% (n = 410,000); also: % is scaled to controls: 0 for no effect and ±100 for the full control effect; nearly all actives have a fitted effect of over 65% in size
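HEPG2 CAGA-GFP, 1000 cells/well; 2 h settle, 37 C; cpd via pin tool; TGF-b 500 pg/mL final; 18 h, 37 C; GFP imaging ex488/em500-530; %Activity normalised to -TGF-b and +DMSO controls; CRC fit, curve class.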
HepG2 tox = qHTS for Inhibitors of TGF-b: Cytotox Counterscreen; HepG2 CAGA-GFP viability, ATP luminescence, 18 h; AID 588856, 2011; actives 0.76% (n = 410,000); Potency, µM (highest dose often 46.1 µM), without a hit: at the highest dose activity change, negative = cytotoxicity, actives largely listed as cytotoxic
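HepG2 CAGA-GFP cells (1000/well, DMEM with 1% FBS) received compound, then TGF-beta at 500 pg/mL final, and were incubated 18 hours at 37 degrees C. Viability was read by CellTiter-Glo luminescence. Media-only wells were set as complete cell-killing and DMSO as no toxicity.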
A549 viability = Nrf2 qHTS screen for inhibitors: counterscreen for cytotoxicity | A549 ARE-Fluc cells, CellTiter-Fluor viability, 18-24 h | Potency, µM (highest dose often 46 µM), inactives show top-dose activity change, negative = cytotoxicity, hits mostly inhibitors | actives 0.16% (n = 390,000) | AID 504648, 2011; also: % is scaled to controls: 0 for no effect and ±100 for the full control effect
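Cytotoxicity counterscreen: CellTiter-Fluor fluorescence was measured in A549 ARE_Fluc cells after 18-24 h of compound exposure in a concentration series. The subsequent BugLite luminescent read reports ARE-luciferase activity.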
The depositor's hits bear a star; u = inconclusive; x = no result given; [ ] = remark or other dose. Calls follow the shape of the dose curve; as a rule, active = well fitted curve in the direction sought with a large enough effect; inconclusive = small, poorly fitted or top-dose-only effect, or another doubt; inactive = no such curve, though single readings can be large; an effect the other way counts as inactive or inconclusive. Potency is read from the fitted curve at half-maximal effect.

SMILES	Nrf2 inh	Nrf2 activator	TGFb inhibitor	HepG2 tox	A549 viability
COc1ccc(OC)c(C2C(C(=O)c3cc4ccccc4o3)=C(O)C(=O)N2c2cc(C)on2)c1 (configuration not stated)	u	3.0%	2.4%	-10.4%	11.6µM*
COc1cccc(CN(C)C(=O)CNC(=O)c2sc3ccccc3c2Cl)c1OC	25.9µM*	2.8%	4.0%	-41.7%	-17.0%
Cc1ccc(C)c(S(=O)(=O)NCCc2csc(-c3ccc(Cl)cc3)n2)c1	x	-1.5%	11.2µM*	-94.4%	0.3%
O=C(N/N=C/c1ccc(O)c(O)c1)NC12CC3CC(CC(C3)C1)C2	5.0%	10.4%	-6.9%	-34.3%	-13.5%
O=C(c1noc2c1CCCCC2)N1CCN(c2ccc(Cl)cc2)CC1	8.2µM*	-0.6%	u	-23.5%	-0.5%
Cc1ccc(NC(=O)C2CCCN2C(=O)Oc2ccccc2)c(C)c1 (configuration not stated)	-11.1%	0.0%	0.1%	-1.4%	-1.5%
CCc1nn2c(=O)cc(COC(=O)c3ccco3)nc2s1	u	0.8%	7.7%	-6.6%	5.9%
Cc1cc(NC(=O)CSCC(=O)Nc2cccc(S(=O)(=O)N3CCCCCC3)c2)no1	u	-0.2%	u	8.0%	-0.5%
Cc1cccc(Cn2cccc2CNS(=O)(=O)c2ccc(Br)cc2)c1	x	-0.4%	15.8µM*	-106.6%	0.6%
CSc1nc2c(c(-c3ccccc3)c1C#N)CCC2	-0.3%	0.2%	u	-23.0%	4.2%
O=C(CSc1ccccc1)Nc1ccc(Cl)c(S(=O)(=O)N2CCOCC2)c1	23.1µM*	2.9%	-1.6%	-7.5%	-20.0%
c1ccc(COc2ncnc3c2ncn3CCCNC2CCN(Cc3ccccc3)CC2)cc1	x	-4.7%	14.1µM*	15.8µM*	x
Cc1ccc(CNS(=O)(=O)c2ccc3c(c2)n(C)c(=O)n3C)cc1	20.6µM*	0.6%	-19.4%	-9.6%	-1.9%
CC(C)/C=C(/C(=O)c1ccc(Cl)cc1Cl)n1cncn1	-1.6%	u	-5.4%	-30.4%	1.8%
COc1ccc(C(=O)NCCn2cc(SCC(=O)Nc3nnc(C)s3)c3ccccc32)cc1	10.3µM*	2.5%	-24.7%	-9.8%	-11.9%[1.84 µM]
COc1ccc(CCNC(=S)NC(=O)c2ccc(Br)cc2)cc1OC	14.6µM*	2.7%	-24.7%	-27.7%	1.0%
O=C(/C=C/c1cccnc1)c1ccc(NC(=O)c2cccc(Br)c2)cc1	u	5.9%	7.0%	-13.0%	-7.4%
NNC(=O)COc1ccccc1[N+](=O)[O-]	11.9%	0.4%	-1.1%	14.5%	1.9%
CC1(C)CC2CC(C)(CN2c2ncnc3ccccc23)C1 (configuration not stated)	10.3µM*	-0.1%	u	-38.2%	u
C=C(C(=O)c1ccccc1)C(c1ccccc1)C(C)C(=O)c1ccccc1 (configuration not stated)	-12.1%	u	u	-85.7%	1.0%
COc1cc(C=O)ccc1OCc1cccc(Br)c1	1.0%	3.0%	-0.5%	-21.1%	-2.5%
Cc1ccnc(OC(C(=O)O)C(OCCc2ccccc2)(c2ccccc2)c2ccccc2)n1 (configuration not stated)	u	-0.1%	u	-19.4%	-24.7%
CCC(C)(C)n1nnnc1CN1CCN(c2nc3cc(OC)ccc3cc2C#N)CC1	18.4µM*	-0.1%	-12.5%	4.5%	-13.5%
Cc1cc(Nc2cccc(Cl)c2)nc2ccc(NC(=O)c3cccc(N(C)C)c3)cc12	0.9%	0.8%	-1.8%	-28.3%	-3.7%
CC(=O)N1CCN(/[N+]([O-])=N/Oc2ccc([N+](=O)[O-])cc2[N+](=O)[O-])CC1	x	x	u	-98.4%	x
CCOc1ccc(Nc2nc(N)c3ccccc3n2)cc1	u	-1.8%	-13.3%	15.8µM*	-4.3%
